Compounds with a hit are over-represented: about 19% of the library has one in this group of screens.
KB-V1 MDR tox: KB-V1 MDR subline cytotoxicity. 400,000 tested, 3.4% active. Potency, µM (highest dose often 46.1 µM), actives largely listed as cytotoxic. KB-V1 MDR cells viability, CellTiter-Glo, 72 h; also: nearly all actives have a fitted effect of over 60% in size
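Compound-treated KB-V1 multidrug-resistant cells, 72 h, 37 degrees C; viability by CellTiter-Glo. Fitted qHTS curves give the values.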
HT1080-NT tox: kills 2HG-producing HT-1080-NT fibrosarcoma cells; HT-1080-NT fibrosarcoma viability, CellTiter-Glo ATP luminescence, 48 h; Potency, µM (top dose mostly 46.1 µM), for the others: at the highest dose activity, negative = less viability, actives largely listed as cytotoxic; 360,000 tested, 1.6% active; AID 686970;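 also: NT is the 2HG producing partner of a matched IDH1 knockdown line; 0% = DMSO-treated cells and -100% = media-only wells without cells; nearly all actives have a fitted effect of over 55% in size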
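HT-1080-NT; 750 cells/well; 5% FBS RPMI; 48 h compound, 37 degrees C; CellTiter-Glo luminescence; curve fitting and curve-class assignment.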
KB-3-1 tox: KB-3-1 parental cell cytotoxicity. 400,000 tested, 1.4% active. KB-3-1 viability, CellTiter-Glo ATP luminescence, 72 h. Potency, µM (titrated, usually from 46.1 µM), actives largely listed as cytotoxic; also: nearly all actives have a fitted effect of over 60% in size
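KB-3-1 cells, DMEM (no phenol red) + 10% FBS; compound by pin transfer, 72 h, 37 °C. Readout: CellTiter-Glo luminescence after 10 min. Data normalized, curve-fitted.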
DT40 TDP1 no CPT: qHTS for Inhibitors of human tyrosyl-DNA phosphodiesterase 1 (TDP1): qHTS in cells in absence of CPT; AID 686978, 2013; Potency, µM (series often up to 46.2 µM), inactives show top-dose activity change, negative = growth inhibition, actives largely listed as inhibitors; DT40 Tdp1-/- hTDP1 cells, no CPT, ATP luminescence, 48 h; 420,000 tested, 15% active; also: nearly all actives have a fitted effect of over 55% in size
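A cellular qHTS used chicken DT40 cells lacking endogenous Tdp1 but carrying stably transfected human TDP1. Compounds were applied without camptothecin, and cell growth kinetics were judged by ATP-dependent luminescence after ≥48 hr.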
TDP1 cell CPT: growth inhibition of DT40 Tdp1-/-;hTDP1 cells with camptothecin (screen for TDP1 inhibitors); Potency, µM (highest dose often 46.2 µM), for the others: at the top dose activity change, negative = growth inhibition, most hits filed as inhibitors; chicken DT40 Tdp1-/-;hTDP1 cells + 20 nM CPT, ATP luminescence, 48 h; 420,000 tested, 12% active; also: nearly all actives have a fitted effect of over 55% in size
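Chicken DT40 Tdp1-/- cells complemented with human TDP1, 400 cells/well, exposed to compounds plus 20 nM camptothecin for at least 48 h at 37 C; viability read as ATP content by CellTiter-Glo luminescence.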
HT1080 IDH1KD tx: HT-1080 IDH1 knockdown cell toxicity (counter line) | Potency, µM (doses to about 46.1 µM), without a hit: top-dose activity, negative = toxicity, actives largely listed as cytotoxic | HT-1080 IDH1 knockdown viability, ATP luminescence, 48 h | 360,000 tested, 2% active;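 also: 0% = DMSO wells and -100% = cell-free medium wells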
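% activity derives from luminescence (CellTiter-Glo), normalised to DMSO and no-cell wells. HT-1080-IDH1KD cells, 750/well, had 48 h compound exposure at 37 °C.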
Numbers without * were called inactive; i = inactive; u = inconclusive; x = no result given; [ ] = dose if it differs, or a comment. Calls follow the shape of the dose curve; as a rule, active = well fitted curve in the direction sought with a large enough effect; inconclusive = small, poorly fitted or top-dose-only effect, or another doubt; inactive = no such curve, though single readings can be large; an effect the other way counts as inactive or inconclusive. Unless noted, % is scaled to controls: 0 for no effect and ±100 for the full control effect; potency is read from the fitted curve at half-maximal effect.

SMILES | KB-V1 MDR tox | HT1080-NT tox | KB-3-1 tox | DT40 TDP1 no CPT | TDP1 cell CPT | HT1080 IDH1KD tx
CCc1ccc(NC(=O)CSc2nc3n[nH]c(C)c3c(=N)n2-c2cccc(OC)c2)cc1 | u | u | i | 26µM* | 18µM* | 11µM*
O=C(Nc1cc(Sc2nc3ccccc3s2)cc([N+](=O)[O-])c1)c1ccccc1F | u | -16% | u | u | 21µM* | -24%
COc1cccc(Oc2coc3cc(OC(=O)N4CCOCC4)ccc3c2=O)c1 | u | -15% | i | u | u | -2%
CCc1cc(-c2n[nH]c(=S)n2Cc2ccccc2)cs1 | 21µM* | 8% | i | u | 9% | 10%
COc1ccc(CCNC(=O)C(=O)NCC(c2ccco2)S(=O)(=O)c2ccc(C)cc2)cc1 (configuration not stated) | i | x | i | -29% | -23% | x
CCc1ccc2nc(Nc3nc(COC)cc(=O)[nH]3)nc(C)c2c1 | 21µM* | 4% | i | 23µM* | 9.2µM* | 17%
CCOC(=O)N1CCN(c2cc(N)c([N+](=O)[O-])cc2F)CC1 | 23µM* | 0% | i | u | u | -25%
CC(=O)Nc1cc(C(=O)N2CCCC2)ccc1Sc1ccc(Cl)cc1 | i | -3% | i | u | 20µM* | -6%
O=C1c2ccccc2S(=O)(=O)c2cc(C(=O)N3CCN(c4ccc(Cl)cn4)CC3)ccc21 | i | -1% | i | -11% | 3% | 2%
COc1ccc(C(C)(O)c2nc(-c3ccccc3)cs2)cc1 (configuration not stated) | u | u | u | 13µM* | 18µM* | 16µM*
CC(Sc1nnc(-c2ccncc2)n1-c1ccc(F)cc1)C(=O)NC1CC1 (configuration not stated) | i | 6% | i | 8% | -3% | 9%
COc1ccc(CCc2c[nH]c(=O)c3cncnc23)cc1OC | x | 1% | x | u | -19% | -2%
Cc1cc(C(F)(F)F)nc(-n2cc(-c3ccccc3)nn2)n1 | i | u | i | -17% | 7% | u
Cc1cccc(Cn2c(=O)n(-c3ccc(Cl)c(Cl)c3)c(=O)c3c(C)c(C)sc32)c1 | i | x | i | u | -23% | x
Nc1ncnc2c1ncn2[C@@H]1O[C@H](CNCc2c(OCc3ccccc3F)ccc3ccccc23)[C@@H](O)[C@H]1O | i | -14% | i | u | u | -10%
CN(C)c1ccc(C=Cc2ccnc3ccccc23)cc1N | i | 23µM* | u | 10µM* | 10µM* | u
Cc1ccc2c(CC(=O)N3CCOc4ccc(CN5CCOCC5)cc4C3)cc(=O)oc2c1 | x | x | x | -18% | -3%[9.04 µM] | x
O=C(c1cc2cc(Cl)ccc2[nH]1)N1CCc2ccccc2C1 | i | 15% | i | -46% | u | 7%
CCN(Cc1ccccc1)C(=O)Cn1c(=O)n(-c2ccc(Cl)cc2)c(=O)c2c(C)c(C)sc21 | i | x | i | 18µM* | 3.7µM* | x
C[C@@H](c1ccccc1)N1C[C@@H](COCc2ccccc2)Oc2cc(N3CC[C@H](N(C)C)C3)ccc2S1(=O)=O | i | 2% | u | -14% | -21% | 12%
CN(C)C(CNC(=S)Nc1ccccc1Cl)c1cccnc1 (configuration not stated) | i | 12% | i | -22% | -14% | 21%
O=C(NC12CC3CC(CC(C3)C1)C2)c1cccc([N+](=O)[O-])c1 | i | -2% | i | -9% | -24% | -6%
COc1ccc2c(c1)OC[C@H]1[C@H]2N2C(=O)c3cc(F)ccc3NC(=O)[C@@]2(C)[C@H]1c1ccccc1 | u | u | u | 18µM* | u | u
N#Cc1c(-c2ccccc2)cc(-c2ccccc2)nc1SCC(=O)Nc1ccc(Cl)cc1 | i | x | i | -20% | -2% | x
O=C(CN1C(=O)C(c2ccc(F)cc2)=NC12CCCC2)Nc1ccc(F)cc1 | i | -4% | u | 5.8µM* | 8.2µM* | -4%
SMILES | KB-V1 MDR tox | HT1080-NT tox | KB-3-1 tox | DT40 TDP1 no CPT | TDP1 cell CPT | HT1080 IDH1KD tx
COc1ccc(-c2cc3c(=O)n(CC(=O)NCCCN4CCC(Cc5ccccc5)CC4)ncn3n2)cc1 | i | u | 21µM* | u | u | u
CC1C(=O)N(Cc2cn(CCC3OCCO3)nn2)CCS(=O)(=O)N1Cc1ccc(-c2ccc(F)nc2)cc1 (configuration not stated) | i | 4% | i | u | -24% | 4%
Cc1cc(N2C(=O)C(O)=C(C(=O)c3cc4ccccc4o3)C2c2cccs2)no1 (configuration not stated) | i | -18% | i | u | -16% | u
COc1ccc(NC(=O)CSc2ncc3c(n2)-c2cc(Cl)ccc2N(Cc2ccccc2F)S3(=O)=O)cc1 | i | x | i | u | u | x
CCOc1ccc(CCN2C(=S)N([C@@H](CC(C)C)CN3CCCC3CN3C(=S)NC[C@@H]3Cc3ccc(O)cc3)C[C@@H]2CC(C)C)cc1 (some centres not stated) | u | -14% | u | 16µM* | u | u
O=C(c1ccco1)N(CCC(c1ccccc1)c1ccco1)Cc1ccco1 (configuration not stated) | 13µM* | 5% | i | u | u | 9%
CC(C)CCNC(=O)c1ccc2c(c1)NC(=O)C(CS(=O)(=O)Cc1ccc(F)cc1)N2 (configuration not stated) | i | x | i | 16µM* | 16µM* | x
CCCCc1nc2n[nH]c(N)c2c2c1CCC2 | 0.65µM* | -12% | u | -16% | -13% | -8%
COc1cccc(CNC(=O)c2c(C)oc3nc(C)nc(N4CCOCC4)c23)c1 | x | x | x | -5% | -9% | x
CCOC(=O)c1cccc(NC(=O)c2ccc(NC(=O)c3ccco3)cc2)c1 | i | u | i | u | u | u
COc1ccc(NS(=O)(=O)c2cc(-c3cnc(C4CC4)o3)ccc2C)cc1 | u | u | 13µM* | 4.6µM* | 6.5µM* | 21µM*
O=C(Nc1ccc(C(O)(C(F)(F)F)C(F)(F)F)cc1)c1ccc(Cl)c([N+](=O)[O-])c1 | u | u | u | 18µM* | 12µM* | 23µM*
Cc1ccccc1-c1csc(C(C)(O)c2ccccc2)n1 (configuration not stated) | i | -15% | i | -23% | -19% | -18%
Cc1ccc(CNC(=O)c2nc(-c3ccc(Cl)cc3)n3c2CCCCC3)cc1 | i | x | i | 18µM* | u | x
COC(=O)[C@@]12C[C@@H](CC(=O)N3CCN(C(=O)C4CC4)CC3)C(=O)N(Cc3ccc4c(c3)OCO4)C1=CCC(C)(C)C2 | i | -2% | u | 16µM* | u | -8%
Cc1nn(-c2ccc(N3CCCC3)nn2)c(C)c1CCC(=O)N1CCN(c2ccc(F)cc2)CC1 | x | x | x | u | 15µM* | x
Cc1ccc(S(=O)(=O)c2cn(CC(=O)Nc3ccc(F)cc3)c3cc4c(cc3c2=O)OCO4)cc1 | i | x | i | -17% | -2% | x
O=C(NN=C1CCCC1)c1cc(Cl)cc(Cl)c1O | i | -1% | i | 12% | -9% | 0%

Screens from PubChem.
